ELG1 DNA repair: qHTS screen for small molecules that inhibit ELG1-dependent DNA repair in human embryonic kidney (HEK293T) cells expressing luciferase-tagged ELG1 | HEK293T ELG1-luciferase reporter, luminescence, 16 h; DNA damage induced by 5-fluorouridine | Potency, µM (doses to about 46.1 µM), without a hit: at the highest dose activity change, negative = inhibition, actives largely listed as inhibitors | 2.3% of 330,000 active | AID 504467, 2011; note: % is set by controls: 0 for no effect and ±100 for the full control effect; nearly all actives have a fitted effect of over 55% in size
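Overnight (16 hr) co-exposure of 2,000 cells/well to 5-fluorouridine and compound at 37 °C preceded detection. Luciferase was quantified via ONE-Glo luminescence; loss of signal denotes inhibition.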
SW480 rereplic: A quantitative high throughput screen for small molecules that induce DNA re-replication in SW480 colon adenocarcinoma cells. AID 624297, 2012. 1.8% of 340,000 active. SW480 DNA re-replication, Hoechst DNA content imaging, 48 h. Potency, µM (highest dose often 46.1 µM), for the others: at the highest dose re-replication activation, hits mostly activators; note: % of control where 0% means no effect; nearly all actives have a fitted effect of over 55% in size
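DNA re-replication was detected as more nuclei of elevated Hoechst intensity after 48 hr exposure to compound (23 nL pinned per well of 250 cells).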
ELG1 genotoxic: qHTS screen for small molecules that induce genotoxicity in human embryonic kidney (HEK293T) cells expressing luciferase-tagged ELG1; Potency, µM (titrated, usually from 46 µM), inactives show top-dose activity change, positive = activation, hits mostly activators; HEK293T ELG1-luciferase reporter, luminescence, 16 h; 1.3% of 330,000 active; note: % of control where 0% means no effect; nearly all actives have a fitted effect of over 60% in size
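After overnight (16 hr) compound treatment at 37 °C, ELG1-luciferase HEK293T cells were lysed with ONE-Glo; luminescence quantified 30 min later at room temperature.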
MCF10A rerep: A quantitative high throughput screen for small molecules that induce DNA re-replication in MCF 10a normal breast cells; 2.9% of 350,000 active; Potency, µM (series often up to 46.1 µM), for the others: top-dose activity, positive = re-replication, actives largely listed as activators; MCF 10A DNA re-replication, Hoechst nuclear intensity, 48 h; note: % of control where 0% means no effect; nearly all actives have a fitted effect of over 50% in size
A-T KAP1 phos: qHTS Assay for Identifying a Potential Treatment of Ataxia-Telangiectasia; Potency, µM (titrated, usually from 57.5 µM), without a hit: top-dose activation, most hits filed as activators; F2112 A-T fibroblasts, KAP-1 phosphorylation AlphaLISA; neocarzinostatin DNA damage 30 min before lysis; 0.19% of 320,000 active; note: % of control where 0% means no effect; nearly all actives have a fitted effect of over 45% in size
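hTERT-immortalized A-T patient fibroblasts (F2112), 500 cells/well in OPTI-MEM, 1% FBS, got compounds for 60 min, then NCS for 30 min at 37C. Lysates were then assayed for phospho-KAP-1 by AlphaLISA (anti-pKAP1 donor, anti-KAP1 acceptor beads), 6 hr at 25C.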
p53 reactivator: qHTS assay for re-activators of p53 using a Luc reporter | 0.063% of 320,000 active | Potency, µM (doses to about 92.2 µM), inactives show at the highest dose activity change, positive = activation, hits mostly activators | H1299 p53-A138V BP100-luciferase reporter, luminescence, 24 h | AID 504706, 2011; note: % of control where 0% means no effect; nearly all actives have a fitted effect of over 45% in size
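p53-null H1299 cells stably carrying temperature-sensitive p53-A138V and a BP100-luciferase reporter were pinned with compounds (4-point, 1:5 series) and held 24 hrs at 37 deg C. Luminescence was read 10 min after detection reagent.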
* hit, by the source's call; ? = inconclusive; / = no result given. This is a sample that favours compounds with a hit; in the whole collection about 7.1% have one here. Calls come from the whole dose curve; as a rule, active = well fitted curve in the direction sought with a large enough effect; inconclusive = small, poorly fitted or top-dose-only effect, or another doubt; inactive = no such curve, though single readings can be large; an effect the other way counts as inactive or inconclusive. Potency is the fitted concentration of half-maximal effect.

SMILES	ELG1 DNA repair	SW480 rereplic	ELG1 genotoxic	MCF10A rerep	A-T KAP1 phos	p53 reactivator
Cc1ccc(NCCC(=O)c2cccs2)cc1C	?	?	?	?	6%	7%
COc1ccc(CCNC(=S)NCc2ccc(Cl)c(Cl)c2)cc1OC	-13%	1%	-4%	13µM*	3%	6%
CCOc1ccccc1N1CCN(C(=O)c2ccc3c(c2)OCO3)CC1	-11%	?	-9%	20%	8%	-17%
COc1ccc(C(=O)C2CCCN(C(=O)c3cccc(Cl)c3F)C2)cc1OC (stereo unspecified)	?	13%	-4%	2%	4%	-10%
N/C(=N\OC(=O)c1ccc([N+](=O)[O-])cc1)c1ccc(Br)cc1	?	-5%	?	-3%	4%	27%
Cn1c(Cc2ccccc2)nnc1SCC(=O)Nc1ccc(N2CCOCC2)cc1	?	-3%	2%	0%	0%	13%
CC(=O)Nc1ccc(C(=O)OCCc2ccccc2)cc1	?	-4%	?	0%	3%	?
CCc1nc2ccccc2c(C(=O)OCc2nc3ccccc3c(=O)[nH]2)c1C	13µM*	12µM*	-10%	21µM*	1%	5%
Cc1cc(N2CCN(C)CC2)nc2ccc(NC(=S)N3CCN(c4ccc(Cl)cc4)CC3)cc12	-13%	12µM*	-3%	29µM*	-6%	2%
Fc1ccc(-n2cc(-c3ccccc3)c3c(NN4CCOCC4)ncnc32)cc1	?	-6%	-2%	?	-8%	-14%
O=[N+]([O-])c1ccc(N2CCN(S(=O)(=O)c3ccccc3)CC2)cc1NCCN1CCOCC1	26µM*	23%	-22%	23%	-17%	8%
COc1ccc(CCN2C(=O)C=CC2=O)cc1OC	/	7.3µM*	/	4.6µM*	/	/
Cc1c(C)c2c(c(C)c1OC(=O)CCC(=O)O)CC[C@@](C)(CCC[C@H](C)CCC[C@H](C)CCCC(C)C)O2	/	-1%	/	8%	/	/
O=S(=O)(NC1CCCCC1Oc1ccccc1)c1ccccc1 (stereo unspecified)	3%	/	1%	-5%	6%	-5%
Cc1ccc(N2Cc3ccccc3C2=O)cc1	?	-3%	1.6µM*	-3%	3%	/
Cc1cccc2sc(NNC(=O)c3ccc(S(=O)(=O)N4CC(C)CC(C)C4)cc3)nc12 (stereo unspecified)	?	9.2µM*	13%	?	4%	-2%
CCOc1ccc(NC(=O)Nc2ccc3nsnc3c2)cc1	?	9%	-3%	1%	2%	19%
COc1ccc(N(C(=O)C(C)C)S(=O)(=O)c2ccc3ccccc3c2)cc1	-1%	2%	-4%	-5%	5%	/
Cc1cc(C)c2nc(N(CCCN(C)C)C(=O)C3=COCCO3)sc2c1	23%	?	11%	0%	14%	2%
O=C(Nc1ccccc1C(=O)Nc1ccc(Cl)cc1)c1cccnc1	-14%	-5%	-2%	0%	-27%	-4%
COc1ccc(-n2nc(C(=O)Nc3ccc(OC)c(OC)c3)c3c4ccccc4n(C)c3c2=O)cc1	8.2µM*	16µM*	17%	?	-2%	-2%
Cn1c(=O)c2c(nc(N/N=C/c3ccc(OC(=O)c4ccco4)cc3)n2Cc2ccccc2)n(C)c1=O	21µM*	-9%	-1%	0%	-5%	-3%
Clc1ccc(OCCSc2ncccn2)c2ccccc12	?	-9%	6%	20%	24%	20%
CN1CCN(CCCNC(=O)Cn2ncc3c4ccccc4n(C)c3c2=O)CC1	?	-7%	6%	6%	0%	3%
O=C1C(=O)N(CCCn2ccnc2)C(c2ccc([N+](=O)[O-])cc2)/C1=C(\O)c1ccc2c(c1)OCCO2 (stereo unspecified)	17%	5%	2%	12%	-12%	4%
SMILES	ELG1 DNA repair	SW480 rereplic	ELG1 genotoxic	MCF10A rerep	A-T KAP1 phos	p53 reactivator
O=C1c2ccccc2NC(c2ccco2)N1/N=C/c1ccco1 (stereo unspecified)	?	-8%	13%	4%	3%	12%
O=C(COc1ccccc1)NC1=NCCS1	?	0%	15µM*	-2%	-3%	20%
O=C(c1cccc(N2CCCC2=O)c1)N1CCN(c2cccc(Cl)c2)CC1	?	-5%	-11%	0%	2%	0%
COc1ccc(CCn2c(N)c(C#N)c3nc4ccccc4nc32)cc1OC	23µM*	?	-11%	?	6%	-9%
Cn1nc(C(=O)NCc2cccc(F)c2)cc1C(=O)NCc1cccc(F)c1	12µM*	0%	-2%	6%	-5%	-2%
CN(C=O)CP(=O)(O)CN1CCCCC1	16%	/	-2%	/	-1%	-6%
CCN1CCN(Cc2ccc(NC(=O)c3ccc(C)c(NC(=O)c4cccc5[nH]ccc45)c3)cc2C(F)(F)F)CC1	?	3.3µM*	9%	?	?	6%
Cc1ccc(-c2nc(-c3ccccc3)no2)cc1	?	-2%	0.65µM*	-3%	/	?
Cc1cc(=O)oc2cc3c(cc12)OCCN3	?	?	5%	8.2µM*	?	14%
CCOc1cc(/C=N/Nc2nc3ccccc3[nH]2)cc(Br)c1OCC(=O)N(C)C	23µM*	2%	-15%	?	-1%	-4%
CC(C)(C)NCC(=Cc1ccccc1)C(=O)c1ccccc1	/	5.2µM*	/	1.8µM*	/	/
COCCCNC(=O)c1cc2c(-c3cccc(OC)c3)nn(C)c2s1	12µM*	?	-1%	29%	-11%	-1%
O=C(O)c1ccc2c(c1)C(=O)N([C@H](Cc1ccc3ccccc3c1)C(=O)O)C2=O	/	/	/	/	-7%	/
